Rows were chosen to be rich in hits. Some 3.2% of all compounds tested hit in one or more screens of this group.
JMJD2E inh: inhibitors of human JMJD2E histone demethylase; B2RXH2; JMJD2E catalytic domain, FDH-coupled NADH fluorescence (FDH is formaldehyde dehydrogenase); Potency, µM (series often up to 57.1 µM), without a hit: at the top dose activity change, negative = inhibition, hits mostly inhibitors; 230,000 compounds, 1.6% hits; active means well fitted inhibition curve with a large enough effect, not every such curve was filed as active; inconclusive means small, poorly fitted or top-dose-only effect, or another doubt; inactive means no such curve, though single readings can be large or run the other way;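 further: potency means the concentration at half of the fitted maximal effect; 0% = wells with enzyme and -100% = buffer wells without enzyme; nearly all actives have a fitted effect of over 50% in size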
Target sequence (B2RXH2 1-337 limits assumed): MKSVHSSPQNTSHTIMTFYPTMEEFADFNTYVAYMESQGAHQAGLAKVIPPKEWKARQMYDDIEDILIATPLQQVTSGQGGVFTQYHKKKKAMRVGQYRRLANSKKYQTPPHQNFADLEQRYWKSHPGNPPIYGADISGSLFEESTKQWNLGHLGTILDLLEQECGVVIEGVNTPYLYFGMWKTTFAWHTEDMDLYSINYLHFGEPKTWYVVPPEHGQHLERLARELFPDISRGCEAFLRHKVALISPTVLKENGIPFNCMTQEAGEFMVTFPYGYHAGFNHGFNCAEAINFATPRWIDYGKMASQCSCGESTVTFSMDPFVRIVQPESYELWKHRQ
Tau fibril ThT: blocks human tau fibril formation measured by thioflavin T | AID 1460 | 270,000 compounds, 2.1% hits | P10636 | recombinant tau K18 P301L, heparin-induced fibrillization, ThT fluorescence | Potency, µM (series often up to 57.4 µM), inactives show at the top dose activity, negative = inhibition, usual class: inhibitors; further: potency means the concentration at half of the fitted maximal effect; on the % scale 0 is the no-effect control and ±100 the full control effect; nearly all actives have a fitted effect of over 55% in size
Target sequence (P10636 561-689 P618L limits assumed): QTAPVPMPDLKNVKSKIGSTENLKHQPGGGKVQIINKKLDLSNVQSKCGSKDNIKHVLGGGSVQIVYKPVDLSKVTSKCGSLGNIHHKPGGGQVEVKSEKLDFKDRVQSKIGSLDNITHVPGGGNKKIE
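K18 P301L tau (15 uM + 0.24 uM Alexa 594-tagged), heparin 20 uM, NaOAc pH 7, 6 h 37 C; ThT 30 uM, 1 h RT, ex 450/em 510 nm.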
Tau FP inhib: inhibitors of human tau fibril formation; Potency, µM (doses to about 57.7 µM), for the others: at the highest dose activity, negative = inhibition, actives largely listed as inhibitors; P10636; K18 P301L tau heparin fibrillization, Alexa594 FP, 6 h; 280,000 compounds, 0.39% hits; further: potency means the concentration at half of the fitted maximal effect; on the % scale 0 is the no-effect control and ±100 the full control effect; nearly all actives have a fitted effect of over 55% in size
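Human K18 P301L fragment (15 uM unlabeled plus 0.24 uM Alexa 594-labeled) in 100 mM sodium acetate pH 7 with compound, aggregation induced by 20 uM heparin for 6 hr at 37 C. ThT (30 uM) added for 1 hr, then Alexa 594 FP read.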
CBFb RUNX1 block: inhibitors of human CBF-beta and RUNX1 interaction; Q01196+Q13951; Potency, µM (series often up to 59.8 µM), without a hit: at the top dose activity, negative = inhibition, hits mostly inhibitors; AlphaScreen CBFb-His/RUNX1-biotin binding, biochemical; AID 1477; 230,000 tested, under 10 active; further: % of control where 0% means no effect
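CBFb-His/RUNX1-biotin, 30 nM each, preincubated 20 min RT; compound 15 min RT; Ni + streptavidin beads 50 ng each, 90 min RT; AlphaScreen read.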
Tau fluor counter: counter-screen for tau fibril formation inhibitors; tau K18 P301L Alexa594 fluorescence, heparin fibrillization; Potency, µM (series often up to 57.7 µM), without a hit: at the top dose activity change, negative = decrease; 280,000 compounds, 0.93% hits; further: potency means the concentration at half of the fitted maximal effect; on the % scale 0 is the no-effect control and ±100 the full control effect; nearly all actives have a fitted effect of over 55% in size
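Human tau K18 P301L (15 uM unlabeled, 0.24 uM Alexa 594-labeled) in 100 mM sodium acetate pH 7 with 20 uM heparin, 6 hr at 37 C. ThT 30 uM added, 1 hr ambient; Alexa 594 FP and total fluorescence read at 555/632 nm.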
Lamin A splicing: changes lamin A minigene splicing in HeLa cells; HeLa LMNA splicing GFP/RFP minigene ratio, 48 h; Potency, µM (series often up to 46.1 µM), without a hit: at the top dose ratio change, negative = inhibition, hits mostly inhibitors; 200,000 compounds, 0.01% hits; active means well fitted inhibition curve with a large enough effect in the signal ratio, with a control signal flat, not every such curve was filed as active; inconclusive means small, poorly fitted or top-dose-only effect, or effect the other way, or a change in a side signal; the % refers to the signal ratio; further: potency means the concentration at half of the fitted maximal effect; on the % scale 0 is the no-effect control and ±100 the full control effect
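Read-out is the ratio of GFP to DsRed2 object intensity, acquired by 488 nm laser-scanning cytometry on HeLa lamin A-EGFP minigene reporter cells. Compound incubation 48 hrs at 37 °C in Opti-MEM with 2% FBS; DMSO 0.5% final.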
An asterisk follows results filed as active; ? = inconclusive; · = no result given; [ ] = remark or other dose. Unless noted, the call rests on the fitted dose curve; in most records, active means well fitted curve in the direction sought with a large enough effect; inconclusive means small, poorly fitted or top-dose-only effect, or another doubt; inactive means no such curve, though single readings can be large; an effect the other way counts as inactive or inconclusive.

SMILES	JMJD2E inh	Tau fibril ThT	Tau FP inhib	CBFb RUNX1 block	Tau fluor counter	Lamin A splicing
Oc1ccccc1Nc1nc(NCc2ccccc2)c2ccccc2n1	?	-18.8%	8.6%	-15.6%	15.8µM*[quencher]	·
O=C(N/N=C/c1ccc(O)c([N+](=O)[O-])c1)C1CC1(c1ccccc1)c1ccccc1 (centres undefined)	?	14.1µM*	6.7%	-15.8%	?	4.0%[46 µM]
CC(CC1C(C#N)=C(N)SC(N)=C1C#N)c1ccccc1 (centres undefined)	22.4µM*	?	-10.5%	-1.0%	-14.7%	-9.9%
C/C(O)=C(\N=Nc1cc(C)ccc1O)C(N)=O	-4.9%	10µM*	13.1%	-8.5%	?	-13.1%[46 µM]
Cc1c(C)c2cc(Cl)c(O)c(CN(C)C)c2oc1=O	?	5.0%	13.0%	7.6%	4.8%	5.0%
COc1cc(-c2nc(-c3ccccc3)c(-c3ccc(Br)cc3)[nH]2)cc(OC)c1O	·	?	4.1%	·	11.2µM*[quencher]	·
Cc1onc(-c2ccccc2)c1C(=O)NC(=S)NNC(=O)c1cc(-c2ccc(F)cc2)n[nH]1	12.6µM*	·	3.4%	?	-18.9%	·
CC=C1COC(C(=O)NCCOCCO)(C(F)(F)F)C=C1C=C(C)C (centres undefined)	·	·	·	7.5%	·	·
CCCN=C(C)C1=C(O)c2ccccc2C1=O	-0.3%	2.5%	0.4%	12.7%	-7.3%	3.3%
O=C1NCC(O)=C1C=Nc1ccccc1O	17.8µM*	-7.0%	-4.8%	-2.2%	-1.0%	·
COc1cccc(Cn2c(=O)cnc3cnc(N4CCN(C)CC4)nc32)c1	·	·	·	·	·	-11.0%
Cc1ccc(N=Cc2ccc(N(C)C)cc2)cc1	-6.5%	-10.5%	6.1%	1.0%	-10.3%	3.7%
CCN(CC)CCNC(=O)c1nn(C)c2c1CS(=O)(=O)c1ccccc1-2	·	-7.5%	-5.0%	·	-7.8%	?
S=c1[nH]c2ccc3ccccc3c2[nH]1	?	-3.0%	1.5%	4.6%	0.1%	?
Cc1ccc(O)c(N=Nc2ccc(S(=O)(=O)N3CCOCC3)cc2)c1	4.8%	10.0%	?	-1.3%	16.1%	·
COC(=O)[C@@H](N)CS	?	14.1µM*	?	-12.5%	-28.0%	?
CCOC(=O)c1c(C)oc2ncnc(Nc3cccc(C(F)(F)F)c3)c12	·	3.6%	-1.0%	·	-5.1%	·
Cc1nn(-c2ccccc2)c(Cl)c1/C=N/NC(=O)C1COc2ccccc2O1 (centres undefined)	5.7%	?	4.9%	3.1%	-5.0%	-4.0%
COc1ccc(OC)c(Nc2nc(NCCC(C)C)nc(N)c2[N+](=O)[O-])c1	-6.4%	25.1µM*	-8.5%	-0.5%	20µM*[quencher]	·
COc1cc(N2CCCC2)ccc1[N+](=O)[O-]	-1.8%	-1.4%	5.3%	?	-2.5%	?
O=C1NC(c2ccc(Cl)cc2)Nc2ccccc21 (centres undefined)	-1.4%	-11.4%	3.4%	-2.9%	-15.3%	·
CCOc1ccc(CNc2cccc(SC)c2)cc1	-26.2%	15.8µM*	-36.7%	-25.2%	-31.3%	?
Cc1cc(C)n2nc(N)c(N=Nc3ccccc3)c2n1	-8.2%	14.1µM*	4.5%	-9.4%	-13.1%	·
COc1ccc(CCNC(=O)Cc2ccc(NC(=O)N3CCSc4ncccc43)cc2)cc1OC	·	1.3%	-5.8%	·	0.1%	·
O=C(NC(=S)Nc1ccc(N2CCCCC2)cc1)c1cccs1	0.4%	12.6µM*	?	?	15.8µM*[quencher]	?
SMILES	JMJD2E inh	Tau fibril ThT	Tau FP inhib	CBFb RUNX1 block	Tau fluor counter	Lamin A splicing
c1cncc(CNc2nc(-c3ccoc3)nc3ccccc23)c1	?	28.2µM*	?	·	?	-11.8%
O=C(O)c1ccc(N/N=C/c2ccc(OC(=O)c3cccc(Cl)c3)cc2)cc1	?	12.6µM*	?	8.7%	?	·
S=C(Nc1ccc(Cl)cc1)Nc1cccc2cnccc12	14.1µM*	25.1µM*	?	-18.3%	?	?
O=C(NC1(O)C(=O)c2ccccc2C1=O)c1ccccc1	?	2.82µM*	?	8.4%	-19.3%	-5.1%
O=C1/C(=C/c2ccc(O)cc2)SC(=S)N1CC1CCCO1 (centres undefined)	-7.2%	10µM*	?	1.9%	12.6µM*[quencher]	·
Brc1ccc(-c2csc(NC3=NCCCCC3)n2)cc1	-5.0%	-17.8%	3.6%	-3.3%	-0.6%	?
Cc1ccc[n+](Cc2ccc([N+](=O)[O-])cc2)c1	-5.1%	-9.8%	-5.8%	3.7%	-12.5%	?
CCCCCNCCCCC	·	·	·	12.2%[21.7 µM]	·	·
CCc1cc(C(c2ccc(F)cc2)N2CCOCC2)c(NC(=O)c2ccccc2)s1 (centres undefined)	-10.7%	31.6µM*	-9.3%	-1.3%	?	11.2%
CC1CCCC(C)N1C(=O)Cn1cc(/C=C2/C(=O)Nc3ccccc32)c2ccccc21 (centres undefined)	3.1%	14.1µM*	13.7%	?	?	-0.4%
COc1cc(C(=O)Oc2ccc3c(OC)c4ccoc4nc3c2OC)cc(OC)c1OC	-1.6%	-4.8%	4.3%	13.8%	-3.4%	·
Cc1cccc(NC(=O)c2nc[nH]c2C(=O)N[C@@H](C)C(=O)OCc2ccccc2)c1	-20.2%	-0.2%	14.1µM*	-4.1%	?	·
Cc1c(I)c(=O)n(-c2ccccc2)n1C	·	-1.5%	-4.4%	7.8%	-1.1%	?
O=C(CSc1nnc(-c2ccccc2)c(-c2ccccc2)n1)NCc1ccco1	3.3%	-9.2%	6.7%	-1.7%	-3.3%	?
Cc1ccc(C(=O)NCc2ccc(N(C)C)cc2)cc1NC(=O)c1nsc2ccccc12	·	-16.0%	6.9%	·	?	-11.9%[46 µM]
CCOC(=O)C1=C(Cc2ccc(OC)cc2)C(=O)c2ccccc2C1=O	?	8.91µM*	12.6µM*	-4.6%	?	?
CN(C)c1cccc(C(=O)N2CCC(c3ccncc3)CC2)c1	·	2.7%	-3.9%	·	4.6%	?
CC(C)c1ccc(NC(=S)NCCc2c[nH]c3ccccc23)cc1	-26.4%	?	1.7%	?	11.2µM*[quencher]	?
Cc1cccc(NC(=O)c2c(NC(=O)C(F)(F)F)sc3c2CCCCC3)c1	·	15.8µM*	11.0%	·	?	·
